From PubChem BioAssay
This excerpt belongs to a sample that is enriched for hits.
YB-1 expression – YB-1 expression inhibition; U2OS, qRT-PCR YB-1 vs CDIP delta delta Cp, 16 h; active compounds read high; zero = DMSO, each unit about twofold; delta delta Cp (YB-1 minus CDIP) (test concentration not listed); 0.37% of 30,000 active; AID 434959;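 active = delta delta Cp rounded down to an integer at or above 3, about 3 SD of DMSO wells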;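 also: higher means less YB-1 transcript or more CDIP transcript relative to DMSO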
MITF inhib – blocks MITF activity; TRPM1 promoter luciferase, luminescence, 24 h; inhibition, % (test concentration not listed); 0.28% of 37,000 active; AID 2240; in the data active = inhibition above about 85%; inconclusive = no clear call, values can overlap the other calls; inactive = below about 68%;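 also: human melanocyte line stably carrying TRPM1 promoter luciferase reporter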
NOMO-1 viab – STK33 inhibitor candidate reducing NOMO-1 cell viability; 7.5% of 37,000 active; inhibition, % (no concentration beside the values); NOMO-1 AML viability, CellTiter-Glo luminescence, 72 h; in the data active = inhibition above about 80%; inconclusive = no clear call, values can overlap the other calls
PD-1 reverse act – activators reversing PD-1 mediated T-cell inhibition; 29,000 tested, under 10 active; activation, % (concentration not given with the values); primary human CD4 T cells, PD-L1 beads, CellTiter-Glo 96 h; AID 2316; call rule not given here;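 also: 0% = median vehicle wells and 100% = positive control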
ROS inducer – inducers of reactive oxygen species in cancer cells; U2OS ROS induction, H2DCF-DA fluorescence; ROS induction (% of piperlongumine), % at 10 µM; 2% of 46,000 active; in the data active = ROS induction above about 79%, passing the limit was not always enough; inconclusive = no clear call, values can overlap the other calls;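 also: 0% = DMSO vehicle median and 100% = reference compound median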
* hit, by the source's call; ? = inconclusive; nt = no result shown.

SMILES	YB-1 expression	MITF inhib	NOMO-1 viab	PD-1 reverse act	ROS inducer
NC(=O)C(Cc1ccccc1)NS(=O)(=O)c1ccc2oc3ccccc3c2c1 (configuration not stated)	nt	12	17	-1	165*
C[C@@H]1CN([C@H](C)CO)C(=O)c2cccc(NC(=O)Nc3ccc4c(c3)OCO4)c2O[C@H]1CN(C)Cc1ccc(C(F)(F)F)cc1	-0.064	28	104*	nt	22
C/C1=C/CC/C(CO)=C\[C@H]2OC(=O)C(CN3CCCC3C(=O)O)[C@@H]2[C@@H](OC(=O)C(C)CO)C1 (some centres not stated)	1.8	nt	nt	nt	132*
C[C@H](CO)N1C[C@H](C)[C@@H](CN(C)Cc2ccncc2)Oc2ccc(NC(=O)Cc3cn(C)c4ccccc34)cc2C1=O	-0.3	23	92*	-2	?
C[C@@H]1CCCCO[C@@H](CN(C)S(=O)(=O)c2ccccc2)[C@@H](C)CN([C@H](C)CO)C(=O)c2cc(NC(=O)Nc3ccc(F)cc3)ccc2O1	0.21	14	40	-3	105*
COc1cc2nc(N3CCN(C(=O)C4COc5ccccc5O4)CC3)nc(N)c2cc1OC (configuration not stated)	2.7	0	-2	-1	-1
C[C@H](CO)N1C[C@H](C)[C@@H](CN(C)Cc2ccc(Cl)c(Cl)c2)Oc2ccc(NC(=O)Nc3ccc(F)cc3)cc2C1=O	-0.39	40	53	-5	-2
O=C(CSc1nc2nc3c(cc2c(=O)n1-c1ccccc1)CCCC3)Nc1ccc(Cl)cc1	nt	2	-12	nt	nt
COc1ccc(NC(=O)CSc2cn(Cc3ccc(Cl)cc3)c3ccccc23)cc1	nt	nt	nt	nt	6
CC1=CC(=O)CC2C1(C)CCC(C)C2(C)CC/C(C)=C\C(=O)O (configuration not stated)	-0.16	-7	2	2	-2
C[C@@H]1CN([C@H](C)CO)C(=O)Cc2cc(NS(=O)(=O)c3ccc(F)cc3)ccc2O[C@@H]1CN(C)Cc1ccc(C(=O)Nc2ccccc2N)cc1	-0.25	18	91*	-2	60
C[C@H](CO)N1C[C@H](C)[C@H](CN(C)C(=O)Nc2cccc3ccccc23)Oc2ccc(NC(=O)Nc3ccc(C(F)(F)F)cc3)cc2C1=O	-0.53	43	114*	-3	-9
Cc1c2c(nc3c(C(=O)NC4CCCC(C)C4C)cnn13)CCCC2 (configuration not stated)	nt	nt	nt	nt	90*
C=CC[C@@]1(C(=O)N(C)C)N=C(c2ccc(OCCCO)cc2)O[C@@H]1c1ccccc1	0.43	nt	nt	nt	15
C[C@@H]1CCCCO[C@H](CN(C)Cc2ccc3c(c2)OCO3)[C@@H](C)CN([C@H](C)CO)C(=O)c2cc(NC(=O)Nc3ccc(C(F)(F)F)cc3)ccc2O1	-0.066	-18	84*	nt	20
COc1ccc(C2C3=C(CCCC3=O)N=C3c4ccccc4C(=O)C32)cc1 (configuration not stated)	nt	nt	nt	nt	26
COC(=O)C1(Cc2ccc(O)cc2)OC(=O)C(OC)=C1c1ccc(O)cc1 (configuration not stated)	4.4*	0	29	-1	-5
C[C@H](CO)N1C[C@H](C)[C@H](CN(C)Cc2ccccc2)Oc2ccc(NC(=O)Nc3ccccc3)cc2C1=O	-0.049	-7	13	2	-12
C[C@H](CO)N1C[C@H](C)[C@H](CN(C)Cc2ccc(-c3ccccc3)cc2)Oc2ccc(NC(=O)Nc3ccc(F)cc3)cc2C1=O	0.042	1	104*	0	33
CCOC(=O)c1nnn2c1nc(Sc1nc3ccccc3o1)c1ccccc12	-0.17	16	116*	-5	108*
Cc1ccc(NC(=O)CSc2c(C)n[nH]c2C)cc1Cl	nt	-11	-11	1	2
COC(=O)Cn1c(=O)c2cccn2c2ccccc21	nt	nt	nt	nt	-20
CCOC(=O)c1nc2ccccc2c(=O)n1/N=C/c1cc(Cl)cc(Cl)c1O	-0.16	8	101*	0	-5
CS(=O)(=O)N(CC(=O)Nc1cccc(C(F)(F)F)c1)c1cc(Cl)c(Cl)cc1Cl	nt	19	140*	-3	-5
CC(=O)c1ccc(NC(=O)CN(C)S(=O)(=O)c2ccc(Br)cc2)cc1	nt	-44	19	-1	25
SMILES	YB-1 expression	MITF inhib	NOMO-1 viab	PD-1 reverse act	ROS inducer
CC1=CC(=O)C2C(C)(C)CCC[C@]2(C)[C@@]1(O)CCc1ccoc1 (some centres not stated)	0.11	13	96*	nt	15
C[C@H](CO)N1C[C@H](C)[C@H](CN(C)Cc2ccc(Cl)c(Cl)c2)Oc2ccc(NC(=O)Nc3ccc(F)cc3)cc2C1=O	-0.019	5	-11	1	9
Cc1ccc(S(=O)(=O)N2CCN(c3nc(NC4CCCC4)c4ccccc4n3)CC2)cc1	nt	nt	nt	nt	152*
C[C@@H]1CN([C@@H](C)CO)C(=O)c2cc(NC(=O)Nc3ccc4c(c3)OCO4)ccc2O[C@H]1CN(C)Cc1ccc(Cl)c(Cl)c1	-0.2	57	95*	-1	35
CN(CC(O)Cn1c2ccccc2c2ccccc21)S(C)(=O)=O (configuration not stated)	nt	4	-19	nt	nt
Cc1cc(NC(=O)CN(c2ccc(Cl)c(C(F)(F)F)c2)S(C)(=O)=O)ccc1Br	nt	50	103*	-11	9
O=C(CSc1nc2ccccc2c(=O)[nH]1)Nc1ccc(F)cc1F	nt	-2	0	nt	nt
CCOC(=O)C(C)Sc1ncnc2c1nnn2-c1ccc(OC)cc1 (configuration not stated)	nt	nt	nt	nt	179*
C[C@@H]1CN([C@@H](C)CO)C(=O)Cc2cc(NC(=O)Nc3ccc(C(F)(F)F)cc3)ccc2O[C@@H]1CN(C)C	0.018	-20	48	nt	3
C[C@H]1CN([C@@H](C)CO)C(=O)c2cc(NC(=O)Nc3ccc(C(F)(F)F)cc3)ccc2O[C@@H]1CN(C)Cc1ccc(C(=O)O)cc1	0.021	-3	-23	1	7
Cc1ccc(S(=O)(=O)N(C)C[C@H]2Oc3ccc(NC(=O)Nc4ccc5c(c4)OCO5)cc3CC(=O)N([C@@H](C)CO)C[C@@H]2C)cc1	-0.34	4	23	-1	-6
CCCc1c(Cc2c(F)cccc2Cl)c(=O)oc2cc(O)ccc12	-0.46	55	120*	-4	-16
C/C=C/[C@H](CC(=O)N1Cc2ccccc2C[C@H]1CO)[Si](C)(C)c1ccc(OC)cc1	0.29	nt	nt	nt	94*
COc1ccc(NC(=O)CN(c2ccccc2F)S(C)(=O)=O)cc1Cl	nt	7	5	0	-12
CCCNC(=O)[C@H]1O[C@@H]1C(=O)N[C@H](C(=O)N1CCC[C@H]1C(=O)OC)C(C)CC (some centres not stated)	0.44	70	141*	-49	7
C[C@@H]1CN([C@@H](C)CO)C(=O)c2cccc(NS(=O)(=O)c3ccc(Cl)cc3)c2O[C@@H]1CN(C)Cc1ccc(C(=O)Nc2ccccc2N)cc1	-0.97	35	128*	-5	37
C=C[C@@](C)(O)CCC1C(=C)CCC2[C@@](C)(CO)CCC[C@]12C (some centres not stated)	0.062	2	37	-1	-5
C[C@H](CO)N1C[C@H](C)[C@H](CN(C)Cc2ccc(C(F)(F)F)cc2)Oc2ccc(NC(=O)Cc3cn(C)c4ccccc34)cc2C1=O	-0.53	35	22	-3	13
CCCNC(=O)CSc1c(-c2ccccc2)c2cc(Cl)ccc2[nH]c1=O	nt	nt	nt	nt	9
